From PubChem BioAssay (EPA / NIEHS)
Results filed as inconclusive are left out. The source made the active and inactive calls. Rule for the calls, unless noted: active = hit-call score of the fitted dose curve at least 0.9, where 1 is the maximum; inactive = score below 0.9.

Columns and labels:
[1] = biological target: Agonist Androgen Response Element (ARE), AR (gene 367) (UniProt P10275); experiment: OT_AR_ARELUC_AG_1440: Odyssey Thera (OT) 24-hour CHO-K1 Luciferase Assay for Agonist Androgen Response Element (ARE) (AID 2283379; active = hit-call score of the fitted dose curve at least 0.9, where 1 is the maximum)
Method in brief: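 CHO-K1 cells carrying an ARE-driven luciferase reporter were exposed to compounds for 24 h. Luminescence was then read after adding a D-luciferin/ATP mix, and activity was scored as a gain in signal over DMSO vehicle.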

[2] = biological target: Estrogen receptor beta (Homo sapiens) (UniProt Q92731); experiment: OT_ER_ERbERb_1440: Odyssey Thera (OT) 24-hour HEK293T Protein-Complementation Assay for Estrogen Receptor-beta/-beta Homodimer (AID 2283380; active = hit-call score of the fitted dose curve at least 0.9, where 1 is the maximum;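 note: scored as signal increase over DMSO baseline for both agonists and antagonists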)
Method in brief: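 HEK293T cells stably expressing ER beta LBD (aa 310-547) homodimer fragment-complementation reporter, dosed 24 h. Cells formaldehyde-fixed, Draq5-stained; gain in nuclear (agonist) or nuclear plus cytoplasmic (antagonist) fluorescence versus DMSO read by laser scanning cytometry.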

[3] = biological target: Estrogen receptor (Homo sapiens) (UniProt P03372); experiment: OT_ERa_GFPERaERE_0480: Odyssey Thera (OT) 8-hour HeLa Transcription Induction Assay for Estrogen Receptor (AID 2283381)
Method in brief: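 Fluorescent reporter signal, imaged by microscopy and scored with image-analysis algorithms, was taken 8 h after chemical dosing of HeLa cells; activity was fitted upward relative to DMSO.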

[4] = biological target: Estrogen receptor (Homo sapiens) (UniProt P03372); experiment: OT_ERa_GFPERaERE_0120: Odyssey Thera (OT) 2-hour HeLa Transcription Induction Assay for Estrogen Receptor (AID 2283382; active = hit-call score of the fitted dose curve at least 0.9, where 1 is the maximum)
Method in brief: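 HeLa, 384-well, 2 h chemical exposure; GFP reporter induction (ERE), fluorescence microscopy; high content image analysis; positive fitting direction vs DMSO.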

[5] = biological target: Peroxisome proliferator-activated receptor gamma (Homo sapiens) (UniProt P37231); experiment: OT_PPARg_PPARgSRC1_0480: Odyssey Thera (OT) 8-hour Protein-Complementation Assay for Peroxisome Proliferator-activated Receptor Gamma / SRC-1 Co-activator (AID 2283387; active = hit-call score of the fitted dose curve at least 0.9, where 1 is the maximum;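 note: nuclear to cytoplasmic split Venus YFP fluorescence ratio reporting PPARg SRC-1 interaction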)
Method in brief: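 Protein-fragment complementation in HEK293T: Venus YFP halves (residues 1-158, 159-239, mutated to IFP1/IFP2) fused to PPARg/SRC-1. 8 h exposure; N/C ratio at 488 nm; DMSO negative control.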

[6] = biological target: Peroxisome proliferator-activated receptor gamma (Homo sapiens) (UniProt P37231); experiment: OT_PPARg_PPARgSRC1_1440: Odyssey Thera (OT) 24-hour Protein-Complementation Assay for Peroxisome Proliferator-activated Receptor Gamma/ SRC-1 Co-activator (AID 2283388; active = hit-call score of the fitted dose curve at least 0.9, where 1 is the maximum;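 note: nuclear to cytoplasmic ratio of reconstituted Venus YFP fluorescence in fixed imaged cells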)
Method in brief: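 Readout: nuclear-to-cytoplasmic 488 nm fluorescence ratio, ≥350 cells per image, 8 images per well, after 24 h compound exposure of HEK293T expressing PPARg/SRC-1 split-YFP fusions. Activity fitted in positive direction against DMSO.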

[7] = CEETOX_H295R_11DCORT: CeeTox H295R High-throughput Steroidogenesis Assay for 11-Deoxycortisol (11DCORT) (AID 2283432); details: actives raise or lower the signal;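 for AC50: 11-deoxycortisol secreted into the medium measured by LC-MS/MS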
Method in brief: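 Adrenal carcinoma line H295R, run per OECD 456 with minor changes, was forskolin-stimulated (10 uM, 48 h) before a 48 h chemical exposure at 0.1% DMSO. Secreted 11-deoxycortisol was quantified by HPLC-MS/MS.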

[8] = CEETOX_H295R_OHPREG: CeeTox H295R High-throughput Steroidogenesis Assay for OH-Pregnenolone (OHPREG) (AID 2283434); details: actives raise or lower the signal
Method in brief: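 H295R cells pre-stimulated 48 h with 10 uM forskolin, then exposed 48 h to chemical in 0.1% DMSO. 17alpha-hydroxypregnenolone in medium quantified by MTBE extraction and HPLC-MS/MS; bidirectional fit versus DMSO, viability checked by MTT.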

[9] = CEETOX_H295R_OHPROG: CeeTox H295R High-throughput Steroidogenesis Assay for OH-Progesterone (OHPROG) (AID 2283435); details: actives raise or lower the signal;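 for AC50: human adrenal H295R cells primed 48 h with 10 µM forskolin; 17alpha-hydroxyprogesterone secreted into medium measured by HPLC-MS/MS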
Method in brief: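 H295R, 10 uM forskolin prestim 48 h; cmpd in 0.1% DMSO 48 h; medium MTBE-extracted, HPLC-MS/MS for OH-progesterone; 7-pt std curve; bidirectional fit vs DMSO; MTT viability, chemicals diluted until viability >/=70%.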

[10] = CEETOX_H295R_ANDR: CeeTox H295R High-throughput Steroidogenesis Assay for Androstenedione (ANDR) (AID 2283436); details: actives raise or lower the signal
Method in brief: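 H295R cells, following OECD 456 with minor changes, exposed to chemicals for 48 h. Androstenedione in the medium was quantified by HPLC-MS/MS after MTBE extraction. Fitting was bidirectional versus DMSO; chemicals were diluted until MTT viability was ≥70%.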

[11] = CEETOX_H295R_CORTIC: CeeTox H295R High-throughput Steroidogenesis Assay for Corticosterone (CORTIC) (AID 2283437); details: actives raise or lower the signal;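 note: corticosterone secreted into medium quantified by mass spectrometry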
Method in brief: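 H295R adrenal cells prestimulated 48 hours with 10 uM forskolin, then exposed 48 hours to chemical in 0.1% DMSO. Corticosterone in medium measured by HPLC-MS/MS after MTBE extraction; MTT viability in the same wells; bidirectional fit versus DMSO.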

[12] = CEETOX_H295R_CORTISOL: CeeTox H295R High-throughput Steroidogenesis Assay for Cortisol (AID 2283438); details: actives raise or lower the signal;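 note: cortisol secreted into medium quantified by LC-MS/MS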
Method in brief: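 Forskolin 10 uM 48 h prestim → test cmpd in DMSO (0.1% final) 48 h → medium MTBE-extracted → LC-MS/MS cortisol vs 7-pt std curve. Gain/loss of signal fitted vs DMSO. MTT viability in same wells.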

[13] = CEETOX_H295R_DOC: CeeTox H295R High-throughput Steroidogenesis Assay for DOC (AID 2283439); details: actives raise or lower the signal
Method in brief: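 Readout: 11-deoxycorticosterone in culture medium by reverse-phase C18 HPLC with ESI+ tandem MS after MTBE extraction. Cells: H295R, forskolin-primed (10 uM, 48 h), chemical-treated 48 h; DMSO 0.1% final. Activity fitted bidirectionally versus DMSO.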

[14] = CEETOX_H295R_ESTRADIOL: CeeTox H295R High-throughput Steroidogenesis Assay for Estradiol (AID 2283440); details: actives raise or lower the signal;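 note: estradiol secreted into medium quantified by LC-MS/MS after dansyl derivatisation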
Method in brief: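 H295R, 48 h forskolin (10 uM) prestim → 48 h compound, 0.1% DMSO final. Estradiol in medium: MTBE extraction, dansyl chloride derivatization, LC-MS/MS. Fit bidirectional vs DMSO baseline; MTT viability in same wells.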

[15] = CEETOX_H295R_ESTRONE: CeeTox H295R High-throughput Steroidogenesis Assay for Estrone (AID 2283441); details: actives raise or lower the signal;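 note: estrone secreted into medium measured by LC-MS/MS after dansyl derivatization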
Method in brief: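 H295R cells prestimulated 48 h with 10 uM forskolin, then exposed 48 h to chemicals in 0.1% DMSO final; estrone in medium extracted with MTBE, dansyl-derivatized, quantified by HPLC-MS/MS; bidirectional fitting versus DMSO, viability by MTT.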

[16] = CEETOX_H295R_PROG: CeeTox H295R High-throughput Steroidogenesis Assay for Progesterone (PROG) (AID 2283442); details: actives raise or lower the signal
Method in brief: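 Progesterone read-out: HPLC-MS/MS on MTBE extracts of conditioned medium after 48 h chemical exposure of forskolin-primed (10 uM, 48 h) H295R cells. Gain or loss of signal was fitted relative to DMSO baseline.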

[17] = biological target: Bile acid receptor (Homo sapiens) (UniProt Q96RI1); experiment: OT_FXR_FXRSRC1_0480: Odyssey Thera (OT) 8-hour HEK293T Protein-Complementation Assay for Farnesoid X receptor/SRC-1 Co-activator (AID 2283383; active = hit-call score of the fitted dose curve at least 0.9, where 1 is the maximum)
Method in brief: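 Human kidney HEK293T cells carried FXR/SRC-1 fragment-complementation constructs. Compounds were added and incubated 8 h. Reporter reassembly upon receptor–co-activator interaction was then quantified by fluorescence, with curves fitted in the positive direction relative to DMSO.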

[18] = biological target: Bile acid receptor (Homo sapiens) (UniProt Q96RI1); experiment: OT_FXR_FXRSRC1_1440: Odyssey Thera (OT) 24-hour HEK293T Protein-Complementation Assay for Farnesoid X receptor/SRC-1 Co-activator (AID 2283384; active = hit-call score of the fitted dose curve at least 0.9, where 1 is the maximum)
Method in brief: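 Compounds are applied to human kidney HEK293T cells expressing bait and prey fused to reporter protein fragments; after 24 h, reconstituted reporter fluorescence is measured. Activity is fitted as signal gain over DMSO.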

[19] = biological target: Retinoic acid receptor RXR-alpha (Homo sapiens) (UniProt P19793); experiment: OT_NURR1_NURR1RXRa_0480: Odyssey Thera (OT) 8-hour HEK293T Protein Complementation Assay for Nurr1/retinoid X receptor (RXR) (AID 2283385; active = hit-call score of the fitted dose curve at least 0.9, where 1 is the maximum)
Method in brief: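 8 h compound exposure, HEK293T; Nurr1/RXRα fragment complementation; fluorescence intensity; positive fitting direction vs DMSO baseline.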

[20] = biological target: Retinoic acid receptor RXR-alpha (Homo sapiens) (UniProt P19793); experiment: OT_NURR1_NURR1RXRa_1440: Odyssey Thera (OT) 24-hour HEK293T Protein Complementation Assay for Nurr1/retinoid X receptor (RXR) (AID 2283386; active = hit-call score of the fitted dose curve at least 0.9, where 1 is the maximum)
Method in brief: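 Interaction of Nurr1 with RXRα brings fused reporter fragments together in human HEK293T cells, restoring a functional reporter. Fluorescence intensity is measured 24 h after chemical treatment, and values are analysed in the positive direction against DMSO.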

Measured: AC50

Sequence of Retinoic acid receptor RXR-alpha (Homo sapiens) (P19793 whole entry, looked up, the tested form may be a part): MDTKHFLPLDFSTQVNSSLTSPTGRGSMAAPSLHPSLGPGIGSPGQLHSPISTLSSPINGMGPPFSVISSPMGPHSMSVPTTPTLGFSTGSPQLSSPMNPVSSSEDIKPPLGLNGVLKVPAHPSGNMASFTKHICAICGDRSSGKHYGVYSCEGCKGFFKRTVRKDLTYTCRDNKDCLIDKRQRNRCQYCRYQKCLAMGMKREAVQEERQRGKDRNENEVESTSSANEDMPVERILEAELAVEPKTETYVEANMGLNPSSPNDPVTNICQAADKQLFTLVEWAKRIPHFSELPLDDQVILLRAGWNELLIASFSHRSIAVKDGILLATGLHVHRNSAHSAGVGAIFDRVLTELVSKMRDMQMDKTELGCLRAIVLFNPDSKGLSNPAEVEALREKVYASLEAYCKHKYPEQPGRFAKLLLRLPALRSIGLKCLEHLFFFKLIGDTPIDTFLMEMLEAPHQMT
Sequence of Peroxisome proliferator-activated receptor gamma (Homo sapiens) (P37231 whole entry, looked up, the tested form may be a part): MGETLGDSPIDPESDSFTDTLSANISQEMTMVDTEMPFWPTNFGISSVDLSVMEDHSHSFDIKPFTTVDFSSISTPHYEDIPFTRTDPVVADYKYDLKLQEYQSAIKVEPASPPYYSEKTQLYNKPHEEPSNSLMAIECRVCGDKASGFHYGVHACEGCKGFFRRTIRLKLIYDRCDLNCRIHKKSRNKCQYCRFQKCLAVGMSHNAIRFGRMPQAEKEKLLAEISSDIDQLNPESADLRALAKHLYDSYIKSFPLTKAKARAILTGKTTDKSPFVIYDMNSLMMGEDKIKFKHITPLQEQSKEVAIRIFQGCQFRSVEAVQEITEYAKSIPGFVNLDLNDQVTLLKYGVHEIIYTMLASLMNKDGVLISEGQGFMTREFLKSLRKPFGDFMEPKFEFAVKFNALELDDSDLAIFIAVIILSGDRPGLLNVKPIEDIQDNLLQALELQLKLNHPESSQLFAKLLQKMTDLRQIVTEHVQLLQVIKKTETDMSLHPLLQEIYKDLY
Sequence of Bile acid receptor (Homo sapiens) (Q96RI1 whole entry, looked up, the tested form may be a part): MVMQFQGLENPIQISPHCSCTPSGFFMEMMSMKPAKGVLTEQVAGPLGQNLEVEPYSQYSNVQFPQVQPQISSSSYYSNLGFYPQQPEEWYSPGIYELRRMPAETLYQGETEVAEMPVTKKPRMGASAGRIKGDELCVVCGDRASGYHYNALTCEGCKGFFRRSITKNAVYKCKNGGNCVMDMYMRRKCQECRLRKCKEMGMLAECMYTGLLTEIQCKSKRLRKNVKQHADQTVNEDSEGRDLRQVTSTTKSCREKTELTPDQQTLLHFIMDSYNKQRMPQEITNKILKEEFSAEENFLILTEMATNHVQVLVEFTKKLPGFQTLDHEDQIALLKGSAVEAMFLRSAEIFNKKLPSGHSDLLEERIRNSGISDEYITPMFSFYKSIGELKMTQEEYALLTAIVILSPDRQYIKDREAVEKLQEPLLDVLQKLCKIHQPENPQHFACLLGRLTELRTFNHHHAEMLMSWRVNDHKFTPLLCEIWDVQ
Sequence of Estrogen receptor (Homo sapiens) (P03372 whole entry, looked up): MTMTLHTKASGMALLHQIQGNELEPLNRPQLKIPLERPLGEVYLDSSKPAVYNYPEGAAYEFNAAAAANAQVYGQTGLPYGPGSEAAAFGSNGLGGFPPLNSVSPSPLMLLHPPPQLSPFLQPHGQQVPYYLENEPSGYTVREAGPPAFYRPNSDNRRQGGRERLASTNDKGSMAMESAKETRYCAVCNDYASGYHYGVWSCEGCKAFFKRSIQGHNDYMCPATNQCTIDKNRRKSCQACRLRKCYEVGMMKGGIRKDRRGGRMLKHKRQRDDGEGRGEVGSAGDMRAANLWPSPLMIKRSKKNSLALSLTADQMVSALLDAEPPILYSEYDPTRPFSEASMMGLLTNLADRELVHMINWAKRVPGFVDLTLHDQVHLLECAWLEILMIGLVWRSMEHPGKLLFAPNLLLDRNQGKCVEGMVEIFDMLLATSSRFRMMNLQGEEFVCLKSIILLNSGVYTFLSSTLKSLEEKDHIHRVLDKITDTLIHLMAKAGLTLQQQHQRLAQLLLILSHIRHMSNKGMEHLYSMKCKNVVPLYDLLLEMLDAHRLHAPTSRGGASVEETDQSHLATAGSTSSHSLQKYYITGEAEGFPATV
Sequence of Estrogen receptor beta (Homo sapiens) (Q92731 whole entry, looked up, the tested form may be a part): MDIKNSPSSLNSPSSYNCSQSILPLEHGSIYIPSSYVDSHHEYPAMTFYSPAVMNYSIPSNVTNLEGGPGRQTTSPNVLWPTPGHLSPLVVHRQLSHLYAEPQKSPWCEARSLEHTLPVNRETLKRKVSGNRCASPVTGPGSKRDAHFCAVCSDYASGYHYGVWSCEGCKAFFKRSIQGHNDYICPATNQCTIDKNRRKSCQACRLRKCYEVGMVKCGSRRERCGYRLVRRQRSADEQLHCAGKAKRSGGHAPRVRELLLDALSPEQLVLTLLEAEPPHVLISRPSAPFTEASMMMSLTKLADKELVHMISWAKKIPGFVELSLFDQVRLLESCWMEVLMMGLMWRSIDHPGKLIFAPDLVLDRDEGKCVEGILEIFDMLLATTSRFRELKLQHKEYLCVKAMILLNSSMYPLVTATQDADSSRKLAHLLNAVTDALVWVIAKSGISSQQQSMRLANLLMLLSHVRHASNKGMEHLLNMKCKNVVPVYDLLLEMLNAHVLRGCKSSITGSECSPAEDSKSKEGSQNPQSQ
Sequence of Agonist Androgen Response Element (ARE), AR (gene 367) (P10275 whole entry, looked up): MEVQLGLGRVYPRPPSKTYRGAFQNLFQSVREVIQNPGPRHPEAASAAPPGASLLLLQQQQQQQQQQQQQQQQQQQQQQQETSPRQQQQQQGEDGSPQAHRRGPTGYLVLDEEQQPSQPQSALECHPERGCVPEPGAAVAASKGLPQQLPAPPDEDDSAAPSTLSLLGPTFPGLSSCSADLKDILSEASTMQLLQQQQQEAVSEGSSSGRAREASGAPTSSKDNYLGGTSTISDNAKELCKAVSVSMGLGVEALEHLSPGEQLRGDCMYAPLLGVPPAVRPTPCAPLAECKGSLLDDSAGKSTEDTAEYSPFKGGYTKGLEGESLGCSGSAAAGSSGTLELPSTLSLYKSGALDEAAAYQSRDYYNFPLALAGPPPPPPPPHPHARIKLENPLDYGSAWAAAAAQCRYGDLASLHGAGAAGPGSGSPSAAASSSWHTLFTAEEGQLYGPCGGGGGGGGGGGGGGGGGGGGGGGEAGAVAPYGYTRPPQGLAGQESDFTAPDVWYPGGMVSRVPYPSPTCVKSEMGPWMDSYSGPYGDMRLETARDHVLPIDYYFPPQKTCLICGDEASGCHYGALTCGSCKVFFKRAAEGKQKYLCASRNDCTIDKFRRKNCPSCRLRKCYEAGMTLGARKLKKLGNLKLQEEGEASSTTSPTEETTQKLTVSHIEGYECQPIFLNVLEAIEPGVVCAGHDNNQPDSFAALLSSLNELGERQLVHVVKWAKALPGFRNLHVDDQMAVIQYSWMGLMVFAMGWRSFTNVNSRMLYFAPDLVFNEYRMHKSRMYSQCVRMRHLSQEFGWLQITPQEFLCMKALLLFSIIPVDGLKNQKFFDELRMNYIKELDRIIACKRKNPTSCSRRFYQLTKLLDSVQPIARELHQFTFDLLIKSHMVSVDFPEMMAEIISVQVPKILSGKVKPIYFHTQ

O=C1C=CC(=O)N1c1ccccc1
inactive: [1] | [2] | [3] | [4] | [5] | [6] | [7] | [8] | [9] | [10] | [11] | [12] | [13] | [14] | [15] | [16]

Cc1ccc(O)c(-n2nc3ccccc3n2)c1
active: [17] 50 µM
inactive: [2] | [3] | [4] | [18] | [19] | [20] | [5] | [6]

O=C(c1ccccc1)c1ccc(Cl)cc1
inactive: [7] | [8] | [10] | [11] | [12] | [13] | [16]
active: [9] 37.9 µM

Cc1cccc(C)n1
inactive: [7] | [8] | [9] | [10] | [11] | [12] | [13] | [14] | [15] | [16]

O=C(c1ccccc1)c1ccc(O)cc1O
active: [3] 8.62 µM | [4] 6.29 µM
inactive: [17] | [18] | [19] | [5] | [6]

N#Cc1ccccc1O
inactive: [3] | [4] | [18] | [20] | [5] | [6] | [7] | [8] | [11] | [12] | [16]
active: [9] 30.1 µM | [13] 77.7 µM

CCN(CC)c1ccc(N=Nc2ccccc2)cc1
active: [7] 10 µM
inactive: [8] | [9] | [10] | [11] | [12] | [13] | [14] | [15] | [16]

CC(=O)CCC(C)C
inactive: [3] | [4] | [17] | [19] | [5] | [6]

Cc1ccc([N+](=O)[O-])c(C)c1
inactive: [3] | [4] | [18] | [19] | [5] | [6]

CC1CCCCC1
inactive: [7] | [8] | [9] | [10] | [11] | [12] | [13] | [14] | [15] | [16]

CCCCOC(=O)C(C)O (stereo unspecified)
active: [4] 2.95 µM
inactive: [3] | [17] | [19] | [5] | [6]
